Among the data in PubChem BioAssay AID652067 (The Scripps Research Institute Molecular Screening Center, 2013) are activation values, retold here.

Among all 370,000 compounds or so, about 5,400 (1.5%) were called active.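 How the source made its calls: active means activation above the mean of all tested compounds plus 3 SD (cut at about 5.5% in these data); inactive means the rest.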 What follows is part of a selection rich in actives, with near analogues and random picks from the rest.

This assay concerns DAF-12 nuclear receptor (Haemonchus contortus). Kind of assay: H. contortus DAF-12 nuclear receptor activators, primary screen, cell-based, luminescence, HEK293, lit1-tk-luc reporter (AID 652067).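 Further: 100% = response to 3 µM Δ7-dafachronic acid high control.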 Particulars: HEK293 hcDAF-12 lit1-tk-luc reporter, at 6.8 µM, hits give high values, 0% DMSO, 100% Δ7-dafachronic acid.
For the molecule `O=C(Nc1ccc(N2CCOCC2)c(Cl)c1)c1ccc(S(=O)(=O)N2CCOCC2)cc1`, the activation is -2.07% (inactive). The figure for `CC(C)c1cccc(-c2csc(C(O)c3ccccc3)n2)c1` (stereo not given) is 1% (inactive). For `Cc1nc2ccc(C(=O)N3CCN(C(=O)C(C)(C)C)CC3)cc2n1C1CCCC1`, the activation was -2.87% (inactive). For the molecule `C=CCN(Cc1ccc2c(c1)OCO2)C(C#CC1CC1)C(C)(C)C` (stereo not given), the activation was -0.69% (inactive). As to `Cc1[nH]c2ccccc2c1-c1ccc(Cl)nn1`, the activation is -0.07% (inactive).

`C/C(=N/NC(=S)Nc1ccccc1)c1ccc2c(c1)OCO2`: the activation was 8.71% (active).

For `CN(C)CCNC(=O)c1ccc(-c2cn3c(-c4ccc(Oc5ccccc5)cc4)cnc3cn2)cc1`, the activation is -0.28% (inactive). In the case of `Cn1c(=O)cc(SCC(=O)N2CCCC2)c2cc(Cl)ccc21` it was 0.28% (inactive); in that of `COC(=O)[C@H](C(C)C)N(CCCc1cn(Cc2ccccc2)nn1)S(=O)(=O)c1ccc(F)cc1Br`, -4.11% (inactive); in that of `CC(=O)N1C(=O)/C(=C2\SC(=S)N(NC(=O)c3ccc(O)cc3)C2=O)c2ccccc21`, 8.31% (active). For the molecule `O=C(CSc1nc2c(c(=O)[nH]1)CCCC2)N1CCCCC1`, the activation is 0.61% (inactive). In the case of `CCN(CC)C(=O)CC[C@H]1CC[C@]2(CCCN(Cc3ccc(Cl)cc3)C2)O1` it was -0.52% (inactive). The figure for `COc1cccc2sc(Nc3nc(C)c(C(C)=O)s3)nc12` is 6.52% (active); for `CCOc1ccc(C(=O)Nc2ccc(CN3CCOCC3)cc2)cc1Cl` it is -3.09% (inactive).

With `CC(NC(=O)C(=O)N/N=C/c1ccc(Cl)cc1)c1ccccc1` (stereo not given), the activation is -1.03% (inactive). The figure for `O=C(COC(=O)c1cccc(Cl)c1)NC(=O)NCc1ccccc1` is 0.2% (inactive); for `S=c1c2[nH]cnc2ncn1CCSc1ncnc2nc[nH]c12` it is -0.28% (inactive); for `CC(Sc1nnc(CNC(=O)c2ccccc2F)n1C)C(=O)Nc1nccs1` (stereo not given) it is -0.26% (inactive). For `O=C(Nc1ccc2nc3n(c(=O)c2c1)CCCC3)c1ccc(Cl)nc1`, the activation is -2.27% (inactive). The figure for `CN1C(=O)C(Br)(Br)CC1c1cccnc1` (stereo not given) is 0.36% (inactive); for `O=C(Nc1ccc(Br)cc1)OCCN1C(=O)CCC12CCC(c1ccccc1)CC2` (stereo not given) it is -1.25% (inactive). The figure for `CCOc1ccc(NC(=O)C2CCCN(C(=O)Nc3ccccc3)C2)cc1` (stereo not given) is -0.89% (inactive); for `N#Cc1c(NC(=O)C2CCCO2)sc2c1CCCCC2` (stereo not given) it is 6.65% (active). The figure for `COC1=C[C@H](C(=O)NCCNC(C)=O)[C@H](C)[C@@H](c2ccccc2)CC1=O` is -2.16% (inactive); for `COc1cccc(-c2cc(CNC(=O)[C@@H](Cc3ccccc3)NC(=O)[C@H]3O[C@@H](n4cnc(C(N)=O)n4)[C@H](O)[C@@H]3O)no2)c1` it is -1.75% (inactive); for `COC(=O)Nc1nc2ccc(C(=O)C3CC3)cc2[nH]1` it is 0.63% (inactive). `CC(C)CNS(=O)(=O)CC1NCCc2ccccc21` (stereo not given): the activation was -2.97% (inactive). The figure for `O=C(CN1CCCCC1)NC(=O)Nc1ccccc1F` is 7.05% (active). In the case of `O=C(CN1C(=O)NC2(CCc3ccccc32)C1=O)NC1CCCCC1` (stereo not given) it was 2.74% (inactive); in that of `Cc1ccc(-c2csc(N(Cc3ccco3)C(=O)c3cccs3)n2)cc1`, -0.42% (inactive). As to `CC(C#N)OC(=O)c1cccnc1SCC(=O)Nc1ccc2c(c1)OCO2` (stereo not given), the activation was 7.41% (active). Consider `COc1ccc(Cn2cc(COC(=O)N(C)Cc3ccccc3)nn2)cc1`, for which the activation is -0.59% (inactive).

For the molecule `O=C(NNC(=O)c1cc(S(=O)(=O)N2CCCCC2)ccc1Cl)c1ccccc1O`, the activation was 1.49% (inactive). In the case of `FC(F)(F)c1cccc(NC(=S)OC2CCC23CCC(c2ccccc2)CC3)c1` (stereo not given) it was -0.73% (inactive); in that of `COCC(=O)N[C@@H]1C[C@@H]2O[C@@H](CO)CC[C@@H]2O[C@@H]1CCc1ccc(-c2ccccc2)cc1`, -2.01% (inactive); in that of `N#Cc1c(NC(=O)c2ccc(N3CCOCC3)c([N+](=O)[O-])c2)sc2c1CCCC2`, -0.5% (inactive).

As to `Fc1ccc2cnc(-c3ccccc3)cc2c1`, the activation is 6.9% (active).

Regarding `COC(=O)C1CN(CCc2ccccc2)CCS(=O)(=O)N1Cc1cccc(Cl)c1` (stereo not given), the activation was -1.52% (inactive).

With `COC(=O)[C@]12C[C@H](CC(=O)NCC34CC5CC(CC(C5)C3)C4)C(=O)N(Cc3ccc(Cl)cc3Cl)C1=C[C@H](COCc1ccccc1)O[C@@H]2C`, the activation is -1.65% (inactive).

Take `Cc1ccc(Cn2cc(CN3[C@@H](C)COc4cc(Br)ccc4S3(=O)=O)nn2)cc1`: the activation is -3.6% (inactive). In the case of `Cc1ccc(NNC(=O)C2CCC2)cc1C` it was 2.28% (inactive); in that of `O=C(Oc1ccc(-c2nc(-c3ccccn3)no2)cc1)c1ccccc1`, 0.86% (inactive).

With `CC(=O)Nc1cccc(C(=O)OCN2C(=O)c3ccccc3C2=O)c1`, the activation was 1.25% (inactive). For the molecule `Cc1cccc(Nc2nc(-c3ccccc3)cs2)n1`, the activation is 13% (active). The figure for `Nn1c(SCC(=O)N2c3ccccc3Sc3ccccc32)nnc1-c1n[nH]c2c1CCC2` is -2.66% (inactive). In the case of `Cc1ccnc(NC(=O)C(C)N2C(=O)c3ccccc3C2=O)c1` (stereo not given) it was -0.09% (inactive).

In the case of `COC(=O)C1=C(C)NC(=S)NC1c1ccc(OC)cc1` (stereo not given), the activation was -0.46% (inactive). In the case of `CCC(C)C(=O)Nc1cc([N+](=O)[O-])ccc1Cl` (stereo not given) it was 1.23% (inactive).

With `C=CCN1C(=O)N(Cc2ccccc2)c2ccccc2S1(=O)=O`, the activation is 2.1% (inactive).

For `O=C(CSC(=S)N1CCCCC1)c1c(F)cccc1F`, the activation was 6.39% (active). Take `O=C1CCC(=O)N(O)CCCCCNC(=O)CCC(=O)N(O)CCCCCNC(=O)CCC(=O)N(O)CCCCCN1`: the activation was 0.23% (inactive). For the molecule `O=C1Nc2ccccc2C1=NN=Cc1ccco1`, the activation was 1.9% (inactive).

As for `Cc1ccnc(NC(=O)c2ccoc2C)c1`, the activation is 7.44% (active).

As to `O=C(NCC(=O)N1CCN(c2ccccc2O)CC1)c1ccc2ccccc2c1`, the activation is 6.1% (active). On to `CC[C@H](C)[C@H]1CNC(=O)C(=O)N1CC1CCN(CCc2ccc(OC)c(OC)c2)CC1`, for which the activation is -1.29% (inactive).

Regarding `O=C(CSc1nc2sc3c(c2c(=O)n1-c1ccccc1)CCCC3)NN=Cc1ccc(OCc2ccccc2)cc1`, the activation is -1.69% (inactive). In the case of `COc1ccc(-c2cc(-c3nnc(SCC(=O)Nc4cccc5ccccc45)n3N)[nH]n2)cc1` it was 0.47% (inactive). The figure for `CC(=O)N1CCN(c2ccccc2NC(=S)NC(=O)c2cc3ccccc3o2)CC1` is 7.26% (active).

As for `CCSc1ccccc1C(=O)Nc1ccc2c(c1)OCO2`, the activation was 3.08% (inactive). In the case of `COP(=O)(O)CNC(=O)OCc1ccccc1` it was -1.19% (inactive). In the case of `CC(C)Cc1oc(C(=O)O)cc1CN` it was 6.53% (active); in that of `COC(=O)[C@]12C[C@H](CC(=O)NCc3ccccc3)C(=O)N(CCC3=CCCCC3)C1=C[C@H](C(C)(C)C)O[C@@H]2C`, 0.06% (inactive). For the molecule `COc1cccc(-n2nc(C(=O)N3CCN(Cc4ccccc4)CC3)c3ccccc3c2=O)c1`, the activation is -2.27% (inactive). Regarding `CC1(C)OC(=O)C2=C(CC(CCc3ccccc3)OC2c2ccc(Cl)cc2)O1` (stereo not given), the activation is -1.84% (inactive). In the case of `CCOC(=O)C1CCN(C(=O)CSc2cc(=O)n(C)c3ccccc23)CC1`, the activation was 5.88% (active).

For the molecule `COCCCNC(=O)C[C@H]1C[C@@]2(C(=O)OC)C(=C[C@H](C(C)(C)C)O[C@@H]2C)N(Cc2ccc(Cl)cc2Cl)C1=O`, the activation is 0.08% (inactive). In the case of `CCCOc1ccc(C(=O)NCCc2ccccc2)cc1` it was 7.01% (active); in that of `CCC1CCc2c(sc(NC(C)=O)c2C#N)C1` (stereo not given), -0.54% (inactive); in that of `Cc1ccc(-c2csc(-c3c[nH]c4ccccc34)n2)cc1`, 6.08% (active). The figure for `CC(C)(C)C(=O)Nc1ccc(C(=O)N/N=C/c2ccccc2OC(=O)c2ccc(Cl)cc2Cl)cc1` is -1.06% (inactive).

In the case of `CC(CCN1CCC(C(O)(c2ccccc2)c2ccccc2)CC1)Oc1ccc(Cl)cc1` (stereo not given), the activation was 4.67% (inactive).

For the molecule `O=C(COC(=O)CCc1nc2ccccc2c(=O)[nH]1)Nc1ccc(N2CCOCC2)cc1`, the activation was -1.31% (inactive). For `Nc1nonc1C(=O)NCCc1ccccc1`, the activation is -1.41% (inactive). In the case of `COc1ccc(S(=O)(=O)NCCc2cc3ccc(C)c(C)c3[nH]c2=O)cc1` it was -0.62% (inactive); in that of `Cc1sc(NC(=O)c2ccc3ncsc3c2)c(C(N)=O)c1C`, 3.79% (inactive); in that of `C#CCNC(=O)C[C@H]1C[C@@]2(C(=O)OC)C(=C[C@H](C(C)C)O[C@@H]2C2CC2)N(Cc2ccco2)C1=O`, -0.47% (inactive).

Consider `Cc1c2cnn(CC(=O)NCCCN3CC(C)CC(C)C3)c(=O)c2c(C)n1Cc1ccc(Cl)cc1` (stereo not given), for which the activation was -1.23% (inactive). In the case of `O=C(O)Cn1c(Cc2ccccc2)nc2ccccc21` it was 0.35% (inactive). The figure for `COC(=O)C1(S(=O)(=O)C2(C(=O)OC)CCCC2)CCCC1` is -1.17% (inactive); for `Cc1nc(N)sc1-c1ccccc1` it is 1.84% (inactive). With `CCOC(=O)C1CCN(C(=O)C(C)(C)NC(=O)Nc2ccc(F)c(F)c2)CC1`, the activation is -0.52% (inactive). In the case of `COc1ccc(OCc2cc(C(=O)N3CCCC3)no2)c2ccccc12` it was 10.3% (active); in that of `COC(=O)c1c(-c2ccc(OC)cc2)c2c(c3c4cc(OC)ccc4n(S(=O)(=O)c4ccc(F)cc4)c13)C(=O)N(C)C2`, -2.09% (inactive); in that of `COc1ccc(OCc2cc(C(=O)NCC3(C)COC3)no2)c(Cl)c1`, 1.3% (inactive). In the case of `COC(=O)C1CN(Cc2cn(Cc3ccc(F)cc3)nn2)CCS(=O)(=O)N1Cc1ccc(Cl)cc1` (stereo not given) it was -3.19% (inactive); in that of `Cn1c(SCC(=O)N/N=C/c2ccc(O)c(O)c2)nc2ccccc21`, 0.79% (inactive); in that of `CN1C[C@]2(C=C3CCCCC3n3c(=O)n(-c4ccccc4)c(=O)n32)N=C1NC(=O)c1ccccc1` (stereo not given in full), -1.23% (inactive). Take `COc1cccc(CNC(=O)[C@H]2CCCN2C(=O)[C@H]2CCCN2C(=O)C2CCCCC2)c1`: the activation is 0.47% (inactive).

Consider `COC(=O)[C@]12C[C@H](CC(=O)N3CCOCC3)C(=O)N(Cc3ccc(Cl)cc3Cl)C1=C[C@H](C(C)C)O[C@@H]2C1CC1`, for which the activation is -0.53% (inactive). Take `COc1ccc(CN2C/C(=C/c3ccccc3)N3C(=O)C[C@@H](c4ccccc4)N=C23)c(OC)c1`: the activation is -1.56% (inactive).
